ATXN viability = viability counter-screen for ATXN expression inhibitors | S2 cells (HEK-293 line with an ATXN2-luciferase reporter) viability, CellTiter-Fluor protease fluorescence, 24 h | Potency, µM (top dose mostly 56.7 µM), most hits filed as cytotoxic | 400,000 compounds, 0.49% hits | AID 651635; also: nearly all actives have a fitted effect of over 40% in size
TGFb SMAD3 inh = inhibitors of TGF-b signaling; AID 588855; Potency, µM (highest dose often 46.1 µM), inactives show at the highest dose activity, negative = inhibition, hits mostly inhibitors; HepG2 CAGA-GFP TGF-b/SMAD3 reporter, GFP fluorescence, 18 h; TGF-beta stimulated, 500 pg/mL final; 410,000 compounds, 1.2% hits; also: % is scaled to controls: 0 for no effect and ±100 for the full control effect; nearly all actives have a fitted effect of over 65% in size
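Using HEPG2 CAGA-GFP reporter cells at 1000 cells/well, we pinned test compounds, stimulated with recombinant TGF-beta (500 pg/mL final) and measured total well GFP after 18 h.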
Nrf2 inh = blocks Nrf2 signaling. 360,000 compounds, 2.1% hits. Potency, µM (highest dose often 46 µM), for the others: top-dose activity change, negative = inhibition, usual class: inhibitors. A549 ARE-Fluc reporter, luciferase luminescence, 18-24 h. AID 504444; also: % is scaled to controls: 0 for no effect and ±100 for the full control effect; nearly all actives have a fitted effect of over 60% in size
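A549 ARE_Fluc cells, 5000/well, 5% FBS OPTI-MEM; compounds in dose-response, 18-24 h at 37 °C/5% CO2; CellTiter-Fluor viability read (Ex 405/Em 525), then BugLite luciferase luminescence = Nrf2 activity.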
ATXN2 expr inh = inhibitors of ATXN2 expression | HEK-293 ATXN2-luciferase reporter, luminescence, 24 h | 360,000 compounds, 0.72% hits | Potency, µM (highest dose often 57 µM), for inactives: at the top dose activity change, negative = inhibition, usual class: inhibitors; also: % is scaled to controls: 0 for no effect and ±100 for the full control effect; nearly all actives have a fitted effect of over 55% in size
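ATXN2-luciferase reporter cells (luciferase flanked by upstream and downstream ATXN2 gene portions) were treated 24 h at 37 °C with compounds at up to 57 uM. SteadyGlo luminescence gave expression; GF-AFC fluorescence gave viability.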
A549 viability = A549 cytotoxicity, counter-screen for Nrf2 inhibitors; AID 504648; A549 ARE-Fluc cells, CellTiter-Fluor viability, 18-24 h; Potency, µM (doses to about 46 µM), for inactives: top-dose activity change, negative = cytotoxicity, most hits filed as inhibitors; 390,000 compounds, 0.16% hits; also: % is scaled to controls: 0 for no effect and ±100 for the full control effect
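Cytotoxicity counterscreen: CellTiter-Fluor fluorescence was measured in A549 ARE_Fluc cells after 18-24 h of compound exposure in a concentration series. The subsequent BugLite luminescent read reports ARE-luciferase activity.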
HepG2 tox-1 = HepG2 cytotoxicity, counter-screen for TGF-b inhibitors; 410,000 compounds, 0.76% hits; Potency, µM (doses to about 46.1 µM), without a hit: top-dose activity change, negative = cytotoxicity, most hits filed as cytotoxic; HepG2 CAGA-GFP viability, ATP luminescence, 18 h; AID 588856
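HepG2 CAGA-GFP cells (1000/well, DMEM with 1% FBS) received compound, then TGF-beta at 500 pg/mL final, and were incubated 18 hours at 37 degrees C. Viability was read by CellTiter-Glo luminescence. Media-only wells were set as complete cell-killing and DMSO as no toxicity.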
TGFb confirm = confirmation of TGF-b signaling inhibitors in HepG2 reporter cells | shares compounds with TGFb SMAD3 inh | HepG2 CAGA-GFP TGF-b reporter, GFP fluorescence, 18 h; cells stimulated with TGF-beta, 500 pg/mL | Potency, µM (titrated, usually from 46.1 µM), without a hit: at the highest dose activity, negative = inhibition, hits mostly inhibitors | 1,600 compounds, 63% hits | AID 720534; also: % is scaled to controls: 0 for no effect and ±100 for the full control effect; nearly all actives have a fitted effect of over 65% in size
HepG2 tox-2 = HepG2 cytotoxicity, TGF-b inhibitor counterscreen | shares compounds with TGFb SMAD3 inh | HepG2 CAGA-GFP viability, ATP luminescence, 18 h; cells stimulated with TGF-beta, 500 pg/mL | Potency, µM (highest dose often 46.1 µM), inactives show at the top dose activity, negative = cytotoxicity, most hits filed as inhibitors | 1,600 compounds, 27% hits; also: % is scaled to controls: 0 for no effect and ±100 for the full control effect; nearly all actives have a fitted effect of over 70% in size
CCL64 TGFb inh = blocks TGF-b signaling in CCL64 reporter cells | shares compounds with TGFb SMAD3 inh | CCL64 CAGA-GFP reporter, TGF-b stimulated, GFP fluorescence, 18 h | Potency, µM (highest dose often 46.1 µM), for inactives: at the top dose activity, negative = inhibition, actives largely listed as inhibitors | 1,600 compounds, 41% hits | AID 720536; also: nearly all actives have a fitted effect of over 65% in size
TGFb COP inh = validation of TGF-b inhibitors in HepG2 COP promoter reporter; AID 720537; Potency, µM (top dose mostly 46.1 µM), inactives show at the highest dose activity, negative = inhibition, hits mostly inhibitors; 1,600 compounds, 3% hits; shares compounds with TGFb SMAD3 inh; HepG2 COP-GFP TGF-b reporter, GFP fluorescence, 18 h; cells stimulated by added recombinant TGF-beta; also: nearly all actives have a fitted effect of over 70% in size
* marks the source's active call; other numbers are inactive results; i = inactive; ? = inconclusive; / = no result given. Sampled rows, rich in hits. Any-hit rate of the full collection: about 3.8%. Calls follow the shape of the dose curve; as a rule, active = well fitted curve in the direction sought with a large enough effect; inconclusive = small, poorly fitted or top-dose-only effect, or another doubt; inactive = no such curve, though single readings can be large; an effect the other way counts as inactive or inconclusive. Potency is read from the fitted curve at half-maximal effect.

SMILES	ATXN viability	TGFb SMAD3 inh	Nrf2 inh	ATXN2 expr inh	A549 viability	HepG2 tox-1	TGFb confirm	HepG2 tox-2	CCL64 TGFb inh	TGFb COP inh
O=C(Nc1ccc(Cl)cc1)/C(=C/c1cccc(O)c1)c1nc2ccccc2s1	/	2.8µM*	?	8.9µM*	?	-82%	8.2µM*	13µM*	4.1µM*	-16%
CC(C)CC(COCc1cccc(Cl)c1)N1CCN(C(=O)c2ccc(C(F)(F)F)cc2)CCC1=O (centres undefined)	/	10µM*	?	-4%	?	-27%	18µM*	-11%	?	-1%
Cc1cccc(C(=O)NCC(=O)OCc2cc(=O)n3nc(C)sc3n2)c1	i	-20%	?	-17%	-1%	0%	/	/	/	/
Cc1ccc(Nc2sc(C(=O)c3ccccc3)c(N)c2S(=O)(=O)c2ccccc2)c(C)c1	/	-18%	2%	/	-12%	-11%	/	/	/	/
Cc1nc(N2N=C3/C(=C/c4ccc(F)cc4)CCCC3C2c2ccc(F)cc2)sc1C(=O)N(C)C (centres undefined)	/	13µM*	?	?	11%	-15%	23µM*	?	?	30%
COc1ccc(NC(=O)CNC(c2ccccc2)c2ccccc2)cc1Cl	i	11µM*	?	-11%	1%	-29%	?	-10%	?	34%
COc1cc2c(cc1OC)CN(c1ccc3ccccc3n1)CC2	i	-16%	-23%	-7%	2%	-20%	/	/	/	/
O=S(=O)(Nc1ccc(Br)cc1)c1cccc2nonc12	i	-12%	?	-7%	-17%	-4%	/	/	/	/
CCS(=O)(=O)N1CCN=C1SCc1ccc(F)cc1	?	28%	2%	/	-3%	0%	/	/	/	/
COc1cccc(C(=O)Nc2nc(-c3ccncc3)cs2)c1	i	15%	?	/	1%	-1%	/	/	/	/
COc1cc(NC(=O)c2cccs2)c(OC)cc1NC(=O)CCn1nnc2ccccc21	i	0%	0%	3%	?	4%	/	/	/	/
CCn1c(SCC(=O)NC2CC2)nnc1-c1ccc(C)cc1	i	0%	-5%	-9%	3%	-8%	/	/	/	/
O=C(CSc1nnc(-c2ccc(F)cc2)c2ccccc12)Nc1ccccc1	i	13µM*	2%	38%	-1%	-4%	15µM*	-5%	-10%	-14%

Source: PubChem (National Center for Advancing Translational Sciences (NCATS))
